Laboratory results from PubChem BioAssay (Tox21).
“And” between values parts separate entries of the source, which are not always exact repeats. Equal values may be shown once. Records with an inconclusive call do not appear. A structure can be active in one record and inactive in another. The source made the active and inactive calls. Unless noted, calls come from the whole dose curve; as a rule, active = well fitted curve in the direction sought with a large enough effect in the repeat runs; inconclusive = weak or mixed curves; inactive = no such curve, though single readings can be large; an effect the other way counts as inactive or inconclusive.

How the values were obtained:
[1] = biological target: Acetylcholinesterase (Homo sapiens) (UniProt P22303); assay: Acetylcholinesterase (AChE) small molecule antagonists: colormetric cell-based qHTS assay (AID 1347395; calls by dose curve; note: nearly all actives have a fitted effect of over 30% in size; note: potency is the fitted concentration of half-maximal effect)
Sequence of Acetylcholinesterase (Homo sapiens) (P22303 whole entry, looked up): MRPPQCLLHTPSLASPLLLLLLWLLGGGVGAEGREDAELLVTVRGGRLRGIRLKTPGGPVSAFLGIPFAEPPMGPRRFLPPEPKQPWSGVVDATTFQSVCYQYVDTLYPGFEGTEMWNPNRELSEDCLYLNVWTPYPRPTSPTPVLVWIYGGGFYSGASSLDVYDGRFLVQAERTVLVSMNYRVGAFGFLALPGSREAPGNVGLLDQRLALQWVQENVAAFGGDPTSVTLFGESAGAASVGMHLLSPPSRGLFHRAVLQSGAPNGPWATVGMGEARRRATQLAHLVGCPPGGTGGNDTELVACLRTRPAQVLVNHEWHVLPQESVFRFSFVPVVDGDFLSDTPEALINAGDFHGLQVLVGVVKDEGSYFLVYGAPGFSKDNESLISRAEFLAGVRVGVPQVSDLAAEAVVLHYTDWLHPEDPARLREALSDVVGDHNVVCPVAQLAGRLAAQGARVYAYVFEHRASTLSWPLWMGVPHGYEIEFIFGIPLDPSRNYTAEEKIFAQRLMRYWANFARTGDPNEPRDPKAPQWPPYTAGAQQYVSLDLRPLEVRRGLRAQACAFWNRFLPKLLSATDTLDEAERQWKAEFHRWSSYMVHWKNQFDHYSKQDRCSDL
Summary of the method: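 AChE inhibition read colorimetrically via DTNB–thiocholine in SH-SY5Y cells. Compound 30 min, substrate 90 min, both 37 C.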

[2] = biological target: Acetylcholinesterase (Homo sapiens) (UniProt P22303); assay: Acetylcholinesterase (AChE) small molecule antagonists: enzyme-based qHTS assay (AID 1347397; calls by dose curve; note: nearly all actives have a fitted effect of over 55% in size; note: potency is the fitted concentration of half-maximal effect); conditions: Potency: AChE enzyme activity inhibition
Summary of the method: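 In this quantitative HTS, compounds from the Tox21 10K collection were preincubated 30 min at ambient temperature with recombinant human AChE dispensed at 50 mU/mL. Hydrolysis of acetylthiocholine was then followed for 10 min by DTNB colour development.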

[3] = biological target: Acetylcholinesterase (Homo sapiens) (UniProt P22303); assay: Acetylcholinesterase (AChE) small molecule antagonists: fluorescence cell-based qHTS assay (AID 1347398; calls by dose curve; note: nearly all actives have a fitted effect of over 50% in size; note: potency is the fitted concentration of half-maximal effect); conditions: Potency: AChE activity
Summary of the method: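 Cells (SH-SY5Y) attached overnight, were dosed with compound or DMSO vehicle for 30 min at 37 C, and then incubated 40 min at room temperature with acetylthiocholine and Thiolite Green; green fluorescence indexed AChE activity.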

[4] = biological target: Acetylcholinesterase (Homo sapiens) (UniProt P22303); assay: Acetylcholinesterase (AChE) small molecule antagonists: enzyme-based qHTS assay with human liver microsomes (AID 1347399; calls by dose curve; note: nearly all actives have a fitted effect of over 60% in size); conditions: Potency: qHTS inhibition
Summary of the method: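 Recombinant human AChE (50 mU/mL in the enzyme mix) and human liver microsomes (0.25 mg/mL final) were preincubated with compound and NADPH (0.25 mg/mL final) for 30 min at 37 C. Acetylthiocholine/DTNB was then added; thiocholine was read colorimetrically after 10 min at room temperature.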

[5] = biological target: Cytochrome P450 2D6 (Homo sapiens) (UniProt P10635); assay: Cytochrome P450 Family 2 Subfamily D Member 6 (CYP2D6) small molecule antagonists: luciferase reporter qHTS assay (AID 1671196); note: nearly all actives have a fitted effect of over 50% in size; note: potency is the fitted concentration of half-maximal effect
Sequence of Cytochrome P450 2D6 (Homo sapiens) (P10635 whole entry, looked up): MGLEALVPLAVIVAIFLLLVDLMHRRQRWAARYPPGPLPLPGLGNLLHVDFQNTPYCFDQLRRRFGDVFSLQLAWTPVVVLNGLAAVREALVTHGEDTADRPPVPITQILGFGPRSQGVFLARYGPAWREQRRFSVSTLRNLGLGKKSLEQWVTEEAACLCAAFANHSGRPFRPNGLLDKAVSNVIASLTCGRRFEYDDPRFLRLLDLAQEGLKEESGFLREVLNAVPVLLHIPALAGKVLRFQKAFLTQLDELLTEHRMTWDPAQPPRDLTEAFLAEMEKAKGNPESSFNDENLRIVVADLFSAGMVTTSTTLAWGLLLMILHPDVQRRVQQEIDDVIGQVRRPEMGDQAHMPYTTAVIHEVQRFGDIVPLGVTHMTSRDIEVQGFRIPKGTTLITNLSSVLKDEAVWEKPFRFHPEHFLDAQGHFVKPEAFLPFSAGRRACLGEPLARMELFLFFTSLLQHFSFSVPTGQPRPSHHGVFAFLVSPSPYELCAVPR
Summary of the method: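 Enzyme and proluciferin substrate were first combined with test chemical for 10 min at room temperature. Adding NADPH regeneration solution started a 1 h reaction, stopped with luciferin detection reagent and read by luminescence 20 min later.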

[6] = biological target: Cytochrome P450 2C19 (Homo sapiens) (UniProt P33261); assay: Cytochrome P450 Family 2 Subfamily C Member 19 (CYP2C19) small molecule antagonists: luciferase reporter qHTS assay (AID 1671197); note: nearly all actives have a fitted effect of over 65% in size; note: potency is the fitted concentration of half-maximal effect
Sequence of Cytochrome P450 2C19 (Homo sapiens) (P33261 whole entry, looked up): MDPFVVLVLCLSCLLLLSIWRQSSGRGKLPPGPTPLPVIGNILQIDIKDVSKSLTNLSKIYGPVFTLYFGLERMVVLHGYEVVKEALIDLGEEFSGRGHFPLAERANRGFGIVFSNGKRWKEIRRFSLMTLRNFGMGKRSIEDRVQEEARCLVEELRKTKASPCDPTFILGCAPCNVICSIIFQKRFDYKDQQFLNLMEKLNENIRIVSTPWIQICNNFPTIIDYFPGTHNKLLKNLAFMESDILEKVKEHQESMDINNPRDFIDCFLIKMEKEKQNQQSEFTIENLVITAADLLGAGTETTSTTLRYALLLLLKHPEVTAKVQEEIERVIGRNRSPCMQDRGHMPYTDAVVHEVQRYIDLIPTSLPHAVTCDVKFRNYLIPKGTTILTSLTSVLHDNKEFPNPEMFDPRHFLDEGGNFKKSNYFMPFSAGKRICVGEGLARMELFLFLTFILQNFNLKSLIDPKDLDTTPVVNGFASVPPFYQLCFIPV
Summary of the method: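 Quantitative high-throughput screen of the Tox21 library using CYP2C19 with proluciferin substrate. Reaction: NADPH regeneration, 37C, 1 h, after 10 min compound preincubation at room temperature. Readout: luminescence.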

[7] = biological target: Cytochrome P450 2C9 (Homo sapiens) (UniProt P11712); assay: Cytochrome P450 Family 2 Subfamily C Member 9 (CYP2C9) small molecule antagonists: luciferase reporter qHTS assay (AID 1671198); note: nearly all actives have a fitted effect of over 50% in size; note: potency is the fitted concentration of half-maximal effect
Sequence of Cytochrome P450 2C9 (Homo sapiens) (P11712 whole entry, looked up): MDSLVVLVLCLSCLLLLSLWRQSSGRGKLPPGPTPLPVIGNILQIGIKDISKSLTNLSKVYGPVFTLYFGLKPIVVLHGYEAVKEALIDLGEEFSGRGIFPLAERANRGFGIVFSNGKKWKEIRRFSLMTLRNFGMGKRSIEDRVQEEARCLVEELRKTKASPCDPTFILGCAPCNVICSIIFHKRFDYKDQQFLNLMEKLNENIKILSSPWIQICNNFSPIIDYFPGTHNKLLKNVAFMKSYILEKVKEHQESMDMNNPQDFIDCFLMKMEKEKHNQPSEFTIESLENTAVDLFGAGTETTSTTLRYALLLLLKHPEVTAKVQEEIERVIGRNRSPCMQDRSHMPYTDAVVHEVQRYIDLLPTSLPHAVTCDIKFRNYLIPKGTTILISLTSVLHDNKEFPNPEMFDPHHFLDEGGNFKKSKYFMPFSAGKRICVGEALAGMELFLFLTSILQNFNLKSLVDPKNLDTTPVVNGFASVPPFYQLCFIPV
Summary of the method: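 P450-Glo proluciferin substrate with CYP2C9 enzyme; 10 min RT preincubation, then NADPH regeneration 1 h at 37C; luciferin detection reagent 20 min RT, luminescence in relative luminescence units.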

[8] = biological target: Cytochrome P450 1A2 (Homo sapiens) (UniProt P05177); assay: Cytochrome P450 Family 1 Subfamily A Member 2 (CYP1A2) small molecule antagonists: luciferase reporter qHTS assay (AID 1671199); note: nearly all actives have a fitted effect of over 50% in size; note: potency is the fitted concentration of half-maximal effect
Sequence of Cytochrome P450 1A2 (Homo sapiens) (P05177 whole entry, looked up): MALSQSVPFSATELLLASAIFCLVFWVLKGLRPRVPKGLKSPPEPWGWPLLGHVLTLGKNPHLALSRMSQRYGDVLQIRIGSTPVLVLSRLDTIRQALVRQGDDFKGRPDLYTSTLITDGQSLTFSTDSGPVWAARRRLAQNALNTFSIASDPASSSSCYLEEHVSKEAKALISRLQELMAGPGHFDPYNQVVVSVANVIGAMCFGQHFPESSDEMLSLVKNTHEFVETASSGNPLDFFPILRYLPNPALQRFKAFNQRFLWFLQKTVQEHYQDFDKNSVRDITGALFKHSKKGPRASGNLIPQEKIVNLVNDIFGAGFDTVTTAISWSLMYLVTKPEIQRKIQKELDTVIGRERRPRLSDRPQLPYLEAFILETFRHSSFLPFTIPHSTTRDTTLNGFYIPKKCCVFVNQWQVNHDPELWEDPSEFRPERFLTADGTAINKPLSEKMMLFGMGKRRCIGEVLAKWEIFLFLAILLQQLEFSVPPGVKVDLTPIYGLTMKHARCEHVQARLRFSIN
Summary of the method: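 Compounds were incubated with CYP1A2 and a luminogenic proluciferin substrate for 10 min at room temperature before the reaction was started with NADPH regeneration solution. After 1 h, detection reagent was added and light output, proportional to CYP activity, was recorded.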

[9] = biological target: Voltage-gated inwardly rectifying potassium channel KCNH2 (Homo sapiens) (UniProt Q12809); assay: Human Ether-a-go-go-Related Gene (hERG) channel small molecule antagonists: fluorescence cell-based qHTS assay (AID 1671200)
Sequence of Voltage-gated inwardly rectifying potassium channel KCNH2 (Homo sapiens) (Q12809 whole entry, looked up): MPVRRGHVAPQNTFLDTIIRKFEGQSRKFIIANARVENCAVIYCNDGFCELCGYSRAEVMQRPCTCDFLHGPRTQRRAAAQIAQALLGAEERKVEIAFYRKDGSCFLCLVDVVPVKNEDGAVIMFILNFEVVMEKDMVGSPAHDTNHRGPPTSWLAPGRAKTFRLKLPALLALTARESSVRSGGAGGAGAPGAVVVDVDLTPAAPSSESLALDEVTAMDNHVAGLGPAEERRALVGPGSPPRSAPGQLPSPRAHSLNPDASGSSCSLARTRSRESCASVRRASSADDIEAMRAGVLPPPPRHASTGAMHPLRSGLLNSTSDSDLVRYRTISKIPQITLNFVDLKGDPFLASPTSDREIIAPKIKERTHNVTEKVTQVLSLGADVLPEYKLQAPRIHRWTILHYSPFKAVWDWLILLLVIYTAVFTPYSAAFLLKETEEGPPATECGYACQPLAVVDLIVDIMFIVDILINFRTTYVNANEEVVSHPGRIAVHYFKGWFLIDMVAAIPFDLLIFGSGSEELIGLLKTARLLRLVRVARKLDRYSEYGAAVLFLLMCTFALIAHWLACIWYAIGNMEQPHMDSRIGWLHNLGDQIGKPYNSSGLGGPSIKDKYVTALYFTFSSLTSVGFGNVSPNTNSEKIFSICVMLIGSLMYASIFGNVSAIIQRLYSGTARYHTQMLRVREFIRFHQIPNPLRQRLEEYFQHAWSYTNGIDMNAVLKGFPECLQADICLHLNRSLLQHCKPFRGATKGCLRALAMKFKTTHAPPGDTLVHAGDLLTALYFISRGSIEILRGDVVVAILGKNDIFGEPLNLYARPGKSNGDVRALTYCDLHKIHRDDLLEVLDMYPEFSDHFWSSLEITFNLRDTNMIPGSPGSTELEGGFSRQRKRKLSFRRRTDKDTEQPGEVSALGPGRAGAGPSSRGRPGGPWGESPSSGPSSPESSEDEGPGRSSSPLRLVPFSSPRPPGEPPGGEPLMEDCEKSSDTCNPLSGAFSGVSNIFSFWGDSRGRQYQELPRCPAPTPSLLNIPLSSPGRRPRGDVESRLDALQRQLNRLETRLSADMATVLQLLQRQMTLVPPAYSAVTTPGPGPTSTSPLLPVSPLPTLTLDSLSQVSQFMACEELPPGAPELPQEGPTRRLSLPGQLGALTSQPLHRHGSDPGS
Summary of the method: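 Kinetic two-minute fluorescence traces, sampled at 1 s, were collected following thallium stimulus of U2OS cells (1000 per well) that had been cultured overnight at 37 C and loaded with FluxOR II.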

[10] = biological target: Cytochrome P450 3A4 (Homo sapiens) (UniProt P08684); assay: Cytochrome P450 Family 3 Subfamily A Member 4 (CYP3A4) small molecule antagonists: luciferase reporter qHTS assay (AID 1671201); note: nearly all actives have a fitted effect of over 50% in size; note: potency is the fitted concentration of half-maximal effect
Sequence of Cytochrome P450 3A4 (Homo sapiens) (P08684 whole entry, looked up): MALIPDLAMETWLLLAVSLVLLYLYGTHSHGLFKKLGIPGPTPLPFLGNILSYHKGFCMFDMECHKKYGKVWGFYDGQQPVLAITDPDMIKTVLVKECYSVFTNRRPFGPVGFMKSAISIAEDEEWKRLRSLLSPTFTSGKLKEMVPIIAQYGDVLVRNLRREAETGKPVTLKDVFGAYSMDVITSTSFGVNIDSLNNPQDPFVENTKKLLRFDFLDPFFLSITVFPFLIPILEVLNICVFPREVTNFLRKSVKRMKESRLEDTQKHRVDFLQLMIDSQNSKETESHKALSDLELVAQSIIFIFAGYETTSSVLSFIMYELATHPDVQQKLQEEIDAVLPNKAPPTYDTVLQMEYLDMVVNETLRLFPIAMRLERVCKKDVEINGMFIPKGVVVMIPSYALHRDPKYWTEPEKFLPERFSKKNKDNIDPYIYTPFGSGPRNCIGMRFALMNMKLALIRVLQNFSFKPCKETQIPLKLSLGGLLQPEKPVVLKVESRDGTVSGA
Summary of the method: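 Proluciferin-to-luciferin conversion by CYP3A4, NADPH-regenerated, 1 h RT; luminescence read as RLU. Ketoconazole as control.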

Measured: Potency

CNC(=O)N(C)c1nnc(C(C)(C)C)s1
39.9 µM (active) and inactive: [6]
active: [8] 39.9 µM
inactive: [1] | [2] | [3] | [4] | [5] | [7] | [9]

COP(=S)(OC)Oc1ccc([N+](=O)[O-])cc1
active: [1] 25.2 µM | [6] 8.95 µM and 2.52 µM | [7] 35.6 µM and 12.6 µM | [8] 7.11 µM and 2 µM
inactive and 35.6 µM (active): [3] | [5]
inactive: [2] | [4] | [9]

Cc1c(COC(=O)[C@@H]2[C@H](/C=C(\Cl)C(F)(F)F)C2(C)C)cccc1-c1ccccc1
inactive: [1] | [2] | [3] | [4] | [5] | [8] | [9] | [10]
active: [6] 7.79 µM and 8.91 µM | [7] 19.6 µM and 11.2 µM

Oc1ccc(-c2ccccc2)cc1
inactive: [1] | [2] | [3] | [4] | [9] | [10]
active: [5] 31.3 µM | [6] 35.1 µM and 35.6 µM | [7] 39.4 µM | [8] 11.1 µM and 11.2 µM

NC(=S)Nc1ccccc1
active: [5] 9.09 µM and 35.6 µM
25.6 µM (active) and inactive: [7] | [8]
inactive: [1] | [2] | [3] | [4] | [9]
4.06 µM (active) and inactive: [6]

C=CCc1ccc2c(c1)OCO2
active: [8] 28.3 µM
inactive: [1] | [3] | [4] | [5] | [6] | [7] | [9]

CCC(CC)Nc1c([N+](=O)[O-])cc(C)c(C)c1[N+](=O)[O-]
inactive: [1] | [2] | [4] | [5] | [9]
active: [6] 36.1 µM and 10 µM | [7] 32.1 µM and 25.2 µM | [8] 28.6 µM and 17.8 µM

NNC(N)=S
inactive: [1] | [2] | [4] | [5] | [9] | [10]
active: [6] 73.8 µM | [8] 20.8 µM and 31.7 µM

c1ccc(N=Nc2ccccc2)cc1
14.4 µM (active) and inactive: [5]
inactive: [1] | [2] | [4] | [6] | [7] | [9]
active: [8] 25.7 µM and 10 µM

c1ccc(NNc2ccccc2)cc1
active: [8] 32 µM and 12.6 µM
71.7 µM (active) and inactive: [7]
inactive: [1] | [2] | [4] | [5] | [6] | [9] | [10]

Nc1ccc(-c2ccccc2)cc1
active: [5] 35.6 µM | [6] 11.6 µM and 11.2 µM | [7] 13 µM and 12.6 µM | [8] 1.83 µM and 6.33 µM | [10] 6.5 µM and 20 µM
inactive: [1] | [2] | [4] | [9]

Oc1cc(Cl)c(Cl)cc1Cl
active: [8] 22.3 µM and 20 µM and 22.4 µM
inactive: [1] | [3] | [4] | [5] | [6] | [7] | [9]

CN(C)c1ccc(C(=O)c2ccc(N(C)C)cc2)cc1
inactive: [1] | [3] | [4]
active: [6] 8.85 µM and 8.94 µM | [7] 31.7 µM | [8] 17.7 µM and 14.2 µM
inactive and 35.6 µM (active): [5]

CCCCOCCOP(=O)(OCCOCCCC)OCCOCCCC
active: [6] 7.98 µM and 8.94 µM | [7] 8.95 µM and 15.9 µM | [10] 8.95 µM and 15.9 µM
inactive: [1] | [2] | [4] | [9]

CC(C)NC(C)C
inactive: [1] | [3] | [4] | [5] | [6] | [7] | [8] | [9]

Nc1ccc(Cl)cc1N
inactive: [1] | [2] | [4] | [9]
active: [5] 32.6 µM | [6] 20.8 µM and 7.1 µM | [7] 32.6 µM | [8] 11.7 µM and 10.9 µM

O=C(O)CC[N+](=O)[O-]
inactive and 8.94 µM (active): [1]
inactive and 28.3 µM (active): [2]
inactive: [4] | [5] | [6] | [8] | [9]

N#Cc1cc(Br)c(O)c(Br)c1
inactive: [1] | [2] | [4] | [5] | [6] | [8] | [9] | [10]
active: [7] 20 µM and 15.3 µM
